# Measurements reported in PubChem BioAssay (NCI).
# About 83,000 compounds went through this panel and 20% of them were active in at least one assay; those are over-represented in the sample as a whole.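 Assay: single dose, 48 h. Readout: percent growth (0 = no net growth; negative = cell death). Active: <10.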 Unmarked numbers belong to inactive results. Active and inactive are the calls of the source.
# Key:
# Test in all cases: NCI-60 one-dose screen, 48 h (100 = growth as untreated, 0 = no growth, -100 = all killed)
# Conditions in all cases: 10 µM
# RPMI-8226 leukemia = system: RPMI-8226 leukemia
# OVCAR-8 ovarian = system: OVCAR-8 ovarian
# OVCAR-5 ovarian = system: OVCAR-5 ovarian
# OVCAR-4 ovarian = system: OVCAR-4 ovarian
# SK-OV-3 ovarian = system: SK-OV-3 ovarian
# IGROV1 ovarian = system: IGROV1 ovarian
# OVCAR-3 ovarian = system: OVCAR-3 ovarian
# HS 578T breast = system: HS 578T breast
# NCI/ADR-RES ovarian = system: NCI/ADR-RES ovarian
# T-47D breast = system: T-47D breast
Structure (SMILES),growth (RPMI-8226 leukemia),growth (OVCAR-8 ovarian),growth (OVCAR-5 ovarian),growth (OVCAR-4 ovarian),growth (SK-OV-3 ovarian),growth (IGROV1 ovarian),growth (OVCAR-3 ovarian),growth (HS 578T breast),growth (NCI/ADR-RES ovarian),growth (T-47D breast)
Nc1c(C(=O)Nc2cccc(F)c2)sc2nc3c(cc12)C(=O)CCC3,43.1%,63.9%,38.2%,57.8%,25.6%,44.1%,-3.4% (active),29.3%,13.3%,42.6%
COc1cc(-c2cc(/C=C/C(=O)c3ccc(N)cc3)[nH]n2)cc(OC)c1OC,-26.5% (active),-53.4% (active),-15% (active),26.8%,27.2%,18.1%,-45.9% (active),19.2%,64.7%,5.11% (active)
CC(=O)c1cc(Cl)ccc1O,105%,109%,94.3%,120%,111%,116%,102%,104%,104%,99.7%
COc1cc(C2CC(c3ccc(Nc4ccnc5cc(Cl)ccc45)cc3)=NN2c2ccc(Cl)cc2)cc(OC)c1OC (configuration not stated),44.7%,53.8%,80.6%,69.7%,79.2%,57.5%,38%,61.6%,29.6%,41.3%
Fc1ccc(-c2nnc(-c3c(-c4ccc(F)cc4)nc4ccccn34)o2)cc1,85.1%,36.7%,99.9%,88.8%,85.3%,114%,90.3%,92.4%,67.7%,62.3%
CN(C)CCN=c1nc2c(c(N)n1-c1ccccc1)c(=S)n(-c1ccccc1)c(=S)n2-c1ccccc1,-4.61% (active),33.6%,63.1%,41.7%,76.3%,36.3%,-48.7% (active),12.3%,58.7%,-19.4% (active)
O=C(O)C(SC(C(=O)O)c1ccccc1)c1ccccc1 (configuration not stated),102%,110%,106%,102%,99.7%,115%,114%,113%,106%,–
COc1cc(/C=N/NC(=O)c2ccccc2Nc2cccc(C(F)(F)F)c2)cc(OC)c1OC,236%,34.3%,62.1%,9.6% (active),16.1%,-17.1% (active),-53.8% (active),12.2%,12.6%,29.6%
O=C(/C(=C/c1ccccc1)CN1CCCCC1)c1ccccc1,-6.34% (active),11%,-66.5% (active),12%,31%,-7.89% (active),-92.7% (active),47.5%,4.84% (active),–
O=C1/C(=C\c2cn(C(=O)c3ccc(Cl)cc3)c3ccccc23)c2ccccc2N1C(=O)c1ccc(Cl)cc1,57.5%,78.7%,115%,72%,77%,80%,84.3%,80.5%,83.4%,61.7%
C=C(C(=O)c1ccccc1)C(NC(C)(C)C)c1ccccc1 (configuration not stated),-3.32% (active),-32% (active),-29.2% (active),-13.1% (active),67.9%,3.59% (active),-65.9% (active),36.8%,-7% (active),–
COc1cc(-c2cc(C(=O)N3CCN(C(=O)c4ccccc4NCc4cccs4)CC3)nc3cc(-c4ccccc4)nn23)cc(OC)c1OC,75.2%,90%,86.6%,89.4%,86.7%,36.6%,9.27% (active),85.7%,52.6%,79.6%
COc1ccc2c(c1)C(=O)c1c-2c(OCCN(C)C)nc2ccccc12,17.4%,14.3%,63%,44.1%,61%,-18.7% (active),30.4%,41%,22.8%,48.2%
O=C1/C(=C/c2ccc([N+](=O)[O-])s2)Oc2ccccc21,0.673% (active),2.43% (active),-56.7% (active),-86.7% (active),12.3%,-72.5% (active),-60.8% (active),25.7%,12.3%,2.78% (active)
COc1ccc2c(c1)sc1nc(-c3ccccc3)c(-c3ccsc3)n12,15.2%,30.8%,51.6%,62.8%,23.5%,31.1%,-51.6% (active),3.75% (active),9.35% (active),57%
S=C1SCC(c2ccccc2)S1 (configuration not stated),102%,103%,106%,93.8%,104%,114%,121%,143%,112%,99.6%
C#Cc1ccc(-n2c(/C=C/c3ccc(O)c(OC)c3)nc3ncccc3c2=O)cc1,83.5%,97.1%,108%,80.8%,107%,95.6%,100%,104%,109%,91.1%
COc1cc2nc(Nc3cccc(C(=O)O)c3)nc(N)c2cc1OC,307%,105%,114%,103%,107%,16.4%,101%,93.4%,133%,105%
Cc1ccc(C)c(C(O)(c2cc(C)ccc2C)C2(O)CCCCC2)c1,89.7%,97.5%,97.9%,93%,90.9%,104%,93.6%,94.1%,94.8%,72.5%
COc1ccc(Oc2nc(NC3CCCC3)nc(Sc3ccc(OC)cc3)n2)cc1,63.7%,65.4%,91.1%,74.3%,82.8%,64.9%,77.1%,83.8%,66.2%,55.9%
O=C(Nc1ccncc1)C(=O)c1cn(S(=O)(=O)c2cccc3ccccc23)c2ccccc12,43.1%,92.4%,102%,79.6%,87.9%,73.8%,88.2%,100%,78.4%,70.9%
COc1ccc2c(c1)C(=O)c1c-2c(=O)n(CCCN(C)C)c2cc(OC)c(OC)cc12,66.6%,62.1%,130%,74.4%,69.9%,67.2%,94.9%,119%,58.7%,81.2%
C=C1c2c(C)nn(-c3ccc(OC)cc3)c2N(C)C23C[C@@H]1C1(C)c4c(C)nn(-c5ccc(OC)cc5)c4N(C)C(C)(C[C@H]12)C3 (some centres not stated),4.67% (active),31.8%,61.7%,28.1%,60.2%,70.8%,24%,67.4%,35%,13.4%
Nc1cc2c(cc1Cl)-c1ccc([N+](=O)[O-])cc1/C2=N\O,44.7%,99.5%,145%,88.9%,97%,57.1%,86.6%,106%,95.1%,101%
C#Cc1ccc(-n2c(/C=C/c3ccc4ccccc4n3)nc3ncccc3c2=O)cc1,-27.7% (active),-16.4% (active),-4.33% (active),-62.4% (active),5.05% (active),-65.6% (active),-66.8% (active),11%,-6.13% (active),-51.9% (active)
CCCCCC(=O)c1ccc(OCCCN2CCN(C(=O)OCC)CC2)cc1,48.6%,104%,86%,85.1%,104%,112%,104%,102%,83.3%,88.1%
O=C(O)CC(Cl)C(Cl)CC(=O)O (configuration not stated),99.2%,102%,106%,104%,98.1%,106%,106%,115%,102%,99.6%
CC/C(=C(/c1ccc(OCCN(C)C)cc1)c1ccc(OC(=O)CCCCC(=O)c2c(C)[nH]c(/C=C3\N=C(c4ccc[nH]4)C=C3OC)c2C)cc1)c1ccccc1,25.4%,72.5%,91.3%,55%,81.4%,85.4%,80.1%,33.8%,71.7%,25.2%
